Assay results taken from PubChem BioAssay (EPA / NIEHS).
Records with an inconclusive call do not appear. Activity calls are given as the source filed them. How the source made its calls: active means hit-call score of the fitted dose curve at least 0.9, where 1 is the maximum; inconclusive means response in the unintended direction; inactive means score below 0.9.

Assays:
[1] = TOX21_p53_BLA_p2_viability: Viability Assessment in the Tox21 HCT-116 p53 Agonism Beta-lactamase Assay, Phase 2 (AID 2283591);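 further: actives lower the ATP signal meaning cytotoxicity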
In short: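 HCT116 p53-bla cells, 4000/well, dosed after 5 h plating (217-fold dilution of DMSO stocks) and incubated 16 h at 37C. Viability taken as cellular ATP by CellTiter-Glo luminescence after 30 min RT; signal loss marks cytotoxicity.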

[2] = TOX21_p53_BLA_p3_viability: Viability Assessment in the Tox21 HCT-116 p53 Agonism Beta-lactamase Assay, Phase 3 (AID 2283593);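 further: cells exposed to compound for 16 h before reading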
In short: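 HCT116 cells, 4000/well, dosed 5 h after plating by pin transfer (217-fold dilution from DMSO stock) and incubated 16 h at 37C, 5% CO2. Viability read as ATP luminescence with CellTiter-Glo after 30 min at room temperature.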

[3] = TOX21_p53_BLA_p4_viability: Viability Assessment in the Tox21 HCT-116 p53 Agonism Beta-lactamase Assay, Phase 4 (AID 2283597);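 further: hits lower the luminescence signal meaning cytotoxicity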
In short: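 Compound exposure of HCT116 cells lasts 16 h at 37C, 5% CO2, with DMSO stocks diluted 217-fold. Cellular ATP is then quantified by CellTiter-Glo luminescence after 30 min at room temperature.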

[4] = molecular target: Cellular tumor antigen p53 (Homo sapiens) (UniProt P04637); test: TOX21_p53_BLA_p5_ratio: Tox21 HCT-116 p53 Agonism Beta-lactamase Assay, Ratio, Phase 5 (AID 2283599)
Chain of Cellular tumor antigen p53 (Homo sapiens) (P04637 whole entry, looked up): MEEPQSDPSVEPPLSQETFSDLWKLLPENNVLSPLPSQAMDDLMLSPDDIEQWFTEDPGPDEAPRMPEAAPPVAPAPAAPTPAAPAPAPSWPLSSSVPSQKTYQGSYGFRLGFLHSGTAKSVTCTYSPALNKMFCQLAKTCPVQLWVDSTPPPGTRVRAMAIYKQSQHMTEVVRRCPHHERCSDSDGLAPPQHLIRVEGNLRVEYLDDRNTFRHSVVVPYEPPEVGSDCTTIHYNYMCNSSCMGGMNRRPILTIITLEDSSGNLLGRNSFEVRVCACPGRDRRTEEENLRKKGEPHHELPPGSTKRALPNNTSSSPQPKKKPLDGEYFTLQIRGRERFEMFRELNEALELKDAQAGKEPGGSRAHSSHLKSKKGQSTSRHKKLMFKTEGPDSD
In short: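 HCT-116 p53-bla cells (4000/well) plated 5 h, dosed with compound (217-fold DMSO dilution) for 16 h at 37 C; CCF4-AM substrate 2 h at room temperature. Activity is the 460/530 nm emission ratio (405 nm excitation), fitted in gain-of-signal direction versus DMSO.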

[5] = TOX21_p53_BLA_p5_viability: Viability Assessment in the Tox21 HCT-116 p53 Agonism Beta-lactamase Assay, Phase 5 (AID 2283600)
In short: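 Counter-readout for cytotoxicity: ATP-dependent luminescence from CellTiter-Glo, read in the beta-lactamase wells after 30 min at RT, following a 16 h compound exposure at 37C.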

[6] = molecular target: Cellular tumor antigen p53 (Homo sapiens) (UniProt P04637); test: TOX21_p53_BLA_p4_ratio: Tox21 HCT-116 p53 Agonism Beta-lactamase Assay, Ratio, Phase 4 (AID 2283601)
In short: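 HCT-116 p53 beta-lactamase reporter cells (4000/well) preincubated 5 h, then compound (217-fold dilution of DMSO stock) for 16 h at 37C. CCF4-AM substrate added 2 h at room temperature; 460/530 nm emission ratio fitted upward versus DMSO.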

[7] = ACEA_AR_agonist_AUC_viability: ACEA Biosciences xCELLigence Real-Time Cell Analysis on Androgen Receptor Agonism for Viability (AID 2283775)
In short: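 Real-time impedance tracking of 22Rv1 growth, readings every 5 min for 5 h then hourly; area-under-curve viability endpoint at 80 hours, relative to DMSO. Compounds at eight concentrations, 1:4 steps, top 100 uM, n = 2.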

[8] = ACEA_AR_antagonist_AUC_viability: ACEA Biosciences xCELLigence Real-Time Cell Analysis on Androgen Receptor Antagonism for Viability (AID 2283776);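 further: 22Rv1 human prostate cancer cells growing on impedance electrode plates; hits lower the growth signal relative to DMSO meaning cytotoxicity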
In short: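 Viability endpoint from label-free cell-index monitoring: 22Rv1 cultures treated with an eight-point 1:4 dilution series starting at 100 uM final, AUC at 80 h fitted against DMSO.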

[9] = molecular target: Cellular tumor antigen p53 (Homo sapiens) (UniProt P04637); test: TOX21_p53_BLA_p3_ratio: Tox21 HCT-116 p53 Agonism Beta-lactamase Assay, Ratio, Phase 3 (AID 2283596)
In short: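 HCT116 p53-bla cells (4000/well) given compound in DMSO (217-fold dilution) after 5 h, incubated 16 h at 37C. CCF4-AM substrate 2 h at room temperature; 460/530 nm emission ratio, gain fitted against DMSO.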

Measured: outcome

O=S(=O)(O)c1ccc2ccccc2c1
not listed: [9]
inactive: all other assays above

O=C(C=Cc1ccccc1)OCC=Cc1ccccc1
inactive: [1] | [2] | [9] | [5] | [6]

CC(CCl)OP(=O)(OC(C)CCl)OC(C)CCl (configuration not stated)
not listed: [4]
inactive: all other assays above

OC[C@@H](O)[C@@H](O)[C@H](O)[C@@H](O)CO
not listed: [3]
inactive: all other assays above

CCCCCC=O
inactive: [1] | [9] | [3] | [4] | [5]

Nc1ccc([N+](=O)[O-])cc1O
not listed: [7] | [8]
inactive: all other assays above

CCc1ccc(C(c2ccc(CC)cc2)C(Cl)Cl)cc1
not listed: [7] | [8]
inactive: all other assays above

C1COCCN1
inactive: all assays above
